# GDH-TPI inh = GDH-TPI coupling enzyme inhibitors, primary screen, artefact control for M. tuberculosis FBA inhibitor project, biochemical, absorbance, full deck. GDH-TPI coupled enzyme counterscreen, NADH absorbance. inhibition, % at 4.8 µM. 360,000 tested, 1.2% active. AID 588335, 2011; in the data active = inhibition above about 30%;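 note: 0% = DMSO wells and 100% = wells lacking the enzyme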
# PfHsp40 rescue = rescue of yeast from PfHsp40 toxicity, primary screen, S. cerevisiae, ATP luminescence | S. cerevisiae expressing PfHsp40, growth rescue | growth rescue, % at 12.5 µM | 340,000 tested, 0.68% active; in the data active = growth rescue above about 28%, passing the limit was not always enough;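 note: yeast W303a lacking pdr1 and pdr3 grown in galactose medium; growth measured after three days at 30 °C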
# PrPC surface inh = inhibitors of human cell surface prion protein PrPC, primary screen, cell-based, TR-FRET | inhibition, % at 13.8 µM | 370,000 tested, 0.43% active | TR-FRET read-out | AID 720596, 2013 | Major prion protein (Homo sapiens), P04156; in the data active = inhibition above about 24%; note: 0% = median of the test wells and 100% = reference compound wells
# FBA Mtb inh = Mtb FBA enzyme inhibitors, primary screen, biochemical, fluorescence, strain H37Rv. purified M. tuberculosis FBA, fluorescence read-out. inhibition, % at 1 µM. Fructose-bisphosphate aldolase (Mycobacterium tuberculosis (strain ATCC 25618 / H37Rv)), …. 360,000 tested, 2.3% active; in the data active = inhibition above about 27%;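 note: 0% = vehicle and 100% = reference inhibitor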
# Target sequence (P9WQA3 whole entry, looked up): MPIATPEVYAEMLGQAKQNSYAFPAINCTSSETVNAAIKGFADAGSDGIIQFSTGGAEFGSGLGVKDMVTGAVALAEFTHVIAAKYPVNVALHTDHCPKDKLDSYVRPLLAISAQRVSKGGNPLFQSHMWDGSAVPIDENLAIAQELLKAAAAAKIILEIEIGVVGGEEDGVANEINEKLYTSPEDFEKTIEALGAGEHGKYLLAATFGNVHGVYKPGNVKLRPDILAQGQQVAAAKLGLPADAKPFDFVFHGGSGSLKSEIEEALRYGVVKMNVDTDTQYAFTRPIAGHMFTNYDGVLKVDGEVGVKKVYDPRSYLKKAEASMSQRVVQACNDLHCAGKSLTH
# BJeLR lethal = MLPCN primary cell-based screen for lethality selective to Ras in HRASV12 cells; BJeLR (HRASV12) viability, CellTiter-Glo ATP luminescence, 48 h; inhibition, % (no concentration beside the values); 300,000 tested, 0.17% active; AID 1554, 2009; in the data active = inhibition above about 50%
# PrP 5UTR inh = inhibition of PrP 5' UTR reporter expression; cell-based PrP 5' UTR mRNA reporter, plate reader; AID 488862, 2010; inhibition, % (test concentration not listed); 340,000 tested, 0.35% active; in the data active = inhibition above about 52%; note: 0 = median of the neutral control wells
# An asterisk follows results filed as active; ? = inconclusive; · = no result shown; + = active, no number. Compounds with a hit are over-represented: about 4.5% of the library has one in this group of screens.
SMILES,GDH-TPI inh,PfHsp40 rescue,PrPC surface inh,FBA Mtb inh,BJeLR lethal,PrP 5UTR inh
N#C/C(=C(/O)CSc1ccccc1C(=O)O)c1nc2ccccc2s1,73*,0,-6,-4,-1,-12
Nc1nnnn1/N=C/c1cc(Br)ccc1O,32*,·,-6,-2,-9,·
C=CCn1c(=N)c(C(=O)NCCCOC)cc2c(=O)n3ccccc3nc21,12,0,-38,+,3,-9
CCOC(=O)c1cc2c(=O)n3cccc(C)c3nc2n(Cc2ccco2)c1=NC(=O)c1ccccc1,9,0,-16,+,-5,-5
CCN(CC)S(=O)(=O)c1ccc(N/N=C/c2cccnc2)nc1,73*,0,2,0,1,-10
S=c1[nH]nc(-c2ccccc2)n1Cc1ccccc1,15,0,3,2,8,8
CC1=CC2=NC(=O)CC(C)(C(=O)N(CC(=O)NC(C)C)C3CCCC3)N2C=C1 (centres undefined),·,·,·,·,-6,·
COc1cc(/C=N\NC(=O)c2ccc(Cn3nc([N+](=O)[O-])c(Cl)c3C)o2)ccc1O,40*,0,-17,5,3,4
CCOC(=O)c1cnc(-n2nc(C)cc2C)nc1NC1CCCCC1,17,92*,23,8,-13,-10
O=C1CC(O)(C(F)(F)F)Oc2c1ccc1ccccc21 (centres undefined),2,54*,-2,12,2,-61
COc1cc(/C=C/c2[nH]c(=O)[nH]c(=O)c2[N+](=O)[O-])cc(OC)c1O,31*,0,-16,-4,-1,-11
COc1cccc(C(=O)NOCc2ccccc2)c1OC,3,-2,0,-1,·,-60
COC(=O)C[C@@H]1CC[C@H]2[C@H](COc3ccc(NC(=O)c4cccc(C(F)(F)F)c4)cc3C(=O)N2C)O1,·,·,-4,·,·,·
COCCCNC(=O)c1cc2cc3cc(OC)ccc3nc2o1,9,1,-15,122*,-14,-1
CC(C)c1ccc2oc(-c3ccc(NC(=O)c4ncn[nH]4)cc3)nc2c1,·,1,1,·,3,-115
COc1cc([N+](=O)[O-])cc(/C=N/NC(=O)C(O)(c2ccccc2)c2ccccc2)c1O,11,30*,-2,-8,-4,-10
OC(c1ccccc1)(c1ccccc1)C1CCN(CCCNc2ccccc2F)CC1,·,·,-21,·,·,·
CCN(CC)C(=O)CSc1nc2c(sc(=S)n2-c2ccccc2)c(=O)n1-c1ccccc1OC,15,1,5,-1,20,-24
COc1ccc(N=Cc2cc(Cc3ccccc3Cl)cc([N+](=O)[O-])c2O)cc1OC,16,?,·,-4,6,-13
O=C(NCCc1ccc(F)cc1)c1ccc2c(c1)ncn2C1CCCCC1,·,·,3,·,·,·
O=C(CCN1C(=O)/C(=C/c2ccc(F)cc2)SC1=S)NC1C=CS(=O)(=O)C1 (centres undefined),13,-1,-1,5,-1,15
Cc1ccc(CSc2nnc(C(F)(F)F)n2Cc2ccc(F)cc2)cc1,0,38*,·,-2,1,-16
COc1ccc(-c2csc(NC(=O)c3ccccc3F)n2)cc1,-6,6,4,-1,0,27
COc1ccc(/C=C/C(=O)Nc2cccc(C(C)=O)c2)cc1,33*,2,-3,0,19,-38
CC1(C)CCC[C@]2(C)[C@H]3Cc4cc(O)ccc4O[C@]3(C)CC[C@@H]12,-1,93*,-5,1,·,-23
SMILES,GDH-TPI inh,PfHsp40 rescue,PrPC surface inh,FBA Mtb inh,BJeLR lethal,PrP 5UTR inh
COc1ccc(CCC(=O)NCCS(=O)(=O)N2CCN(c3ccccc3OC)CC2)cc1,9,0,-5,-1,5,-30
O=C1CS/C(=N/N=C/c2ccncc2)N1,30,·,3,-3,-4,·
COC(=O)CSc1nc2nc(C)c(Br)cc2[nH]1,1,-1,-7,1,-9,-27
Cc1cc(NC(=O)COC(=O)c2ccccc2NCCO)no1,21,0,10,127*,·,-11
O=C(NC1CCN(Cc2ccc(F)cc2)CC1)c1ccccc1,0,22,-10,2,2,-18
CCc1nc(NC(C)C)c2oc3ccccc3c2n1,-10,0,8,-1,-5,-24
CCCC1Cc2[nH]c(=O)c(C#N)cc2CO1 (centres undefined),30,0,-3,126*,7,·
COC1C(OC(=O)/C=C/C=C/C=C/C=C/C(=O)O)CCC2(CO2)C1C1(C)OC1CC=C(C)C (centres undefined) (tested in a mixture with another compound),64*,-3,-6,-1,·,18
CC(Oc1ccc2c(c1)oc(=O)c1ccccc12)C(=O)NCC1CCC(C(=O)O)CC1 (centres undefined),15,1,5,129*,-8,-25
COc1ccc(C#CCN(C)/C(N)=N/C(=O)OCc2ccccc2)cc1,·,·,1,·,·,·
COc1ccc(-c2c(C#Cc3ccsc3)c3cc(-c4cccc5[nH]ccc45)ccc3n2C)cc1,17,1,11,24,·,-32
COc1ccc(-c2nc(C#N)c(NCCCN3CCOCC3)o2)cc1,11,0,1,149*,-3,-16
Cc1cccc(NC(=S)N/N=C/c2c[nH]c3ccccc23)c1,36*,18,4,2,21,-46
Cc1ccc(S(=O)(=O)N2[C@@H](c3ccc(Cl)cc3)C(C(=O)O)=CC[C@H]2c2ccc(Cl)c(Cl)c2)cc1,4,304*,-7,-2,·,-19
O=C(Cn1cc(C(=O)C(F)(F)F)c2ccccc21)N1CCOCC1,10,48*,1,-2,-4,-22
CCCCn1nc2cc(C(=O)NCC34CC5CC(CC(C5)C3)C4)ccc2c1OCC,10,7,0,21,10,-14
COc1ccc(-c2cc(C(F)(F)F)c(C#N)c(SCC(=O)O)n2)cc1,4,0,-7,11,2,-4
COc1cc(NC(=O)CSc2nc3ccccc3cc2C)c(C(=O)O)cc1OC,14,-1,10,9,-9,-15
C[n+]1c(-c2ccccc2)c2cc(N)ccc2c2ccc(N)cc21,21,128*,-23,-7,44,9
CC(C)C(=O)Nc1cccc(-c2cn3ccccc3n2)c1,8,1,8,1,4,-10
N=c1c(S(=O)(=O)c2ccc(Br)cc2)cc2c(=O)n3ccccc3nc2n1CCN1CCOCC1,-1,0,-18,+,·,-19
CC(C)c1cc(NCCOCCO)n2c(nc3ccccc32)c1C#N,-1,-1,4,+,-2,-21
COc1ccc(C2c3ccc(O)cc3Oc3ncn4nc(-c5ccccn5)nc4c32)cc1 (centres undefined),36*,-1,-2,4,-18,·
NC(=O)c1ccc(NCCc2ccccc2)c([N+](=O)[O-])c1,-2,1,-36,-5,2,-10
COC(=O)C[C@H]1CC[C@@H]2[C@@H](COc3ccc(NC(=O)c4ccno4)cc3C(=O)N2C)O1,·,·,-3,·,·,·
CC(NC(=O)OC(C)(C)C)C(=O)Oc1cc2oc(=O)cc(-c3ccccc3)c2cc1Cl (centres undefined),20,5,·,43*,11,-6
